Results on 36 compounds are retold here after PubChem BioAssay (NCATS).

Structures are written as SMILES. Where “and” joins values, the source holds several entries; their conditions need not be identical. Equal entries are not always repeated. Inconclusive results are not listed. Calls of active or inactive are those of the source. The call rests on the fitted dose curve; in most records, active means well fitted inhibition curve with a large enough effect; inconclusive means small, poorly fitted or top-dose-only effect; inactive means flat fitted curve, though single readings scatter.
On the % scale 0 is the no-effect control and ±100 the full control effect.

One test concerns KB-3-1. Description: Cytotoxic Profiling of Annotated Libraries Using Quantitative High-Throughput Screening (AID 1296008). Further: nearly all actives have a fitted effect of over 60% in size. Conditions: Five cell lines viability, CellTiter-Glo ATP luminescence, 48-72 h; max response: stronger effect = lower value. The procedure, abridged:
(§1)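 Cells exposed to compounds for 48 or 72 hr at 37 degrees Celsius. Viability read as ATP-coupled luminescence with CellTiter-Glo after 10 min at room temperature.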
In general terms: In ATP-based viability assays light output follows the ATP content of the culture.
As to `CC(=O)N(O)CCCCCNC(=O)CCC(=O)N(O)CCCCCNC(=O)CCC(=O)N(O)CCCCCN`, the max response was 1.85% (inactive). The same measure, in the same setting: under `CN1[C@@H]2CC[C@H]1CC(OC(=O)c1c[nH]c3ccccc13)C2` (stereo partly drawn) stands -8.86% (inactive) and -5.38% (inactive).

As to `CC(O)(P(=O)(O)O)P(=O)(O)O`, the max response was 0.618% (inactive). Still for that read-out and setting: under `Cc1c(C(C)C)c(=O)n(-c2ccccc2)n1C` stands -0.49% (inactive). Still for that read-out and setting: under `CCCCC(=O)O[C@]1(C(=O)CO)CC[C@H]2[C@@H]3CCC4=CC(=O)CC[C@]4(C)[C@H]3[C@@H](O)C[C@@]21C` stands -2.52% (inactive); under `O=c1[nH]c(=O)n([C@H]2CCCO2)cc1F`, 8.54% (inactive); under `COC(=O)CCc1ccc(OCC(O)CNC(C)C)cc1` (stereo not drawn), 4.51% (inactive) and -9.53% (inactive). Still for that read-out and setting: under `Cc1cc2c(cc1CC(=O)c1sccc1S(=O)(=O)Nc1onc(C)c1Cl)OCO2` stands 9.67% (inactive). Regarding `CC(C)(C)NC(=O)[C@@H]1CN(Cc2cccnc2)CCN1C[C@@H](O)C[C@@H](Cc1ccccc1)C(=O)N[C@H]1c2ccccc2C[C@H]1O`, the max response was 9.13% (inactive). `CCCCS(=O)(=O)N[C@@H](Cc1ccc(OCCCCC2CCNCC2)cc1)C(=O)O`: the max response was -7.62% (inactive) and the result was inactive. On to `Cc1onc(-c2c(Cl)cccc2Cl)c1C(=O)N[C@@H]1C(=O)N2[C@@H]1SC(C)(C)[C@@H]2C(=O)O`, for which the max response is -7.64% (inactive) and 7.08% (inactive). The same measure, in the same setting: the value for `CN1CCN(C(c2ccccc2)c2ccccc2)CC1` was -11.4% (inactive) and 1.83% (inactive).

As to `O=C(O)CNC(=O)c1ccccc1`, the max response is -0.856% (inactive). On to `COC(=O)[C@@H]1CC2=CC(=O)CC[C@]2(C)[C@@]23O[C@@H]2C[C@@]2(C)[C@@H](CC[C@@]24CCC(=O)O4)[C@H]13`, for which the max response was -7.46% (inactive). As to `NC(CS)C(=O)O` (stereo not drawn), the max response was -0.484% (inactive). Same read-out and setting: under `CN(C)CCOc1ccccc1Cc1ccccc1` stands -14.6% (inactive); under `CCOC(=O)OC(C)OC1=C(C(=O)Nc2ccccn2)N(C)S(=O)(=O)c2ccccc21` (stereo not drawn), 2.11% (inactive). As to `N[C@H](Cc1c[nH]c2ccccc12)C(=O)O`, the max response is 5.87% (inactive).

As to `C[C@H](O)C(=O)Nc1c(I)c(C(=O)NC(CO)CO)c(I)c(C(=O)NC(CO)CO)c1I`, the max response was 3.55% (inactive).

For the compound `CC(C)COC(=O)c1ccc(N)cc1`, the max response was 12.1% (inactive). On the same count and under the same terms, under `Cc1ccc(C(=O)C(C)CN2CCCCC2)cc1` (stereo not drawn) stands 7.56% (inactive) and -13.6% (inactive) and 2.39% (inactive). Turning to `CC1(C)O[C@@H]2[C@@H](CO[C@@]3(COS(N)(=O)=O)OC(C)(C)O[C@@H]23)O1`, the max response was 12.1% (inactive). On the same count and under the same terms, under `CCN(CCCCOC(=O)c1ccc(OC)c(OC)c1)C(C)Cc1ccc(OC)cc1` (stereo not drawn) stands -8.65% (inactive); under `CN=C(NC#N)Nc1ccc(C2=NNC(=O)CC2C)cc1` (stereo not drawn), 6.06% (inactive); under `Cc1nc2n(c(=O)c1CCN1CCC(c3noc4cc(F)ccc34)CC1)CCC[C@H]2O`, -12.7% (inactive) and -2.14% (inactive).

Another test deals with NIH3T3. The test is described as above. As to conditions: Five cell lines viability, CellTiter-Glo ATP luminescence, 48-72 h; max response: stronger effect = lower value. In outline: as §1
`COc1ccc(C2C(=O)c3ccccc3C2=O)cc1`: the compound was classed as inactive. Still for that read-out and setting: under `Cc1c(N(C)CS(=O)(=O)O)c(=O)n(-c2ccccc2)n1C` stands “inactive”. For `OC[C@H]1O[C@H](O[C@]2(CCl)O[C@H](CCl)[C@@H](O)[C@@H]2O)[C@H](O)[C@@H](O)[C@H]1Cl`, the max response is -17.4% (inactive) and the compound was classed as inactive. Take `C[C@H](CCC(=O)O)[C@H]1CC[C@H]2[C@@H]3C(=O)C[C@@H]4CC(=O)CC[C@]4(C)[C@H]3CC(=O)[C@]12C`: the max response was -5.45% (inactive). `Cc1cc(O)c(C(C)C)cc1Cl`: the max response was 2.6% (inactive).

As to `O=C1c2ccccc2C(=O)C1c1ccccc1`, the compound was classed as inactive. As for `Cc1ncc(CSSCc2cnc(C)c(O)c2CO)c(CO)c1O`, the max response was 4.82% (inactive).

Turning to `NC[C@H]1O[C@H](O[C@H]2[C@H](O)[C@@H](O[C@H]3O[C@H](CO)[C@@H](O)[C@H](N)[C@H]3O)[C@H](N)C[C@@H]2N)[C@H](N)[C@@H](O)[C@@H]1O`, the max response is 1.61% (inactive).

As for `Cc1ccc(Nc2c(F)cccc2Cl)c(CC(=O)O)c1`, the max response is 2.46% (inactive). Consider `CC(=O)O[C@]1(C(C)=O)CC[C@H]2[C@@H]3C[C@H](C)C4=CC(=O)CC[C@]4(C)[C@H]3CC[C@@]21C`, for which the max response is -18.3% (inactive) and the outcome was inactive.

On to `CC(=O)OCC(=O)[C@@]1(O)[C@H](C)C[C@H]2[C@@H]3CCC4=CC(=O)C=C[C@]4(C)[C@@]3(F)[C@@H](O)C[C@@]21C`, for which the max response is 4.69% (inactive) and the outcome was inactive.

For the compound `CN1[C@@H]2CC[C@H]1CC(OC(=O)c1c[nH]c3ccccc13)C2` (stereo partly drawn), the outcome was inactive.

For the compound `CC(O)(P(=O)(O)O)P(=O)(O)O`, the max response is 0.0838% (inactive). Still for that read-out and setting: under `Cc1c(C(C)C)c(=O)n(-c2ccccc2)n1C` stands 0.732% (inactive).

In the case of `CCCCC(=O)O[C@]1(C(=O)CO)CC[C@H]2[C@@H]3CCC4=CC(=O)CC[C@]4(C)[C@H]3[C@@H](O)C[C@@]21C`, the max response was 1.69% (inactive).

In the case of `O=c1[nH]c(=O)n([C@H]2CCCO2)cc1F`, the max response is -5.35% (inactive). Turning to `COC(=O)CCc1ccc(OCC(O)CNC(C)C)cc1` (stereo not drawn), the max response is 1.54% (inactive) and 3.52% (inactive). Same read-out and setting: the value for `Cc1cc2c(cc1CC(=O)c1sccc1S(=O)(=O)Nc1onc(C)c1Cl)OCO2` was 0.409% (inactive) and 4.42% (inactive); that for `CC(C)(C)NC(=O)[C@@H]1CN(Cc2cccnc2)CCN1C[C@@H](O)C[C@@H](Cc1ccccc1)C(=O)N[C@H]1c2ccccc2C[C@H]1O` was 1.79% (inactive) and -2.96% (inactive). For `CCCCS(=O)(=O)N[C@@H](Cc1ccc(OCCCCC2CCNCC2)cc1)C(=O)O`, the max response was -1.76% (inactive) and the call was inactive. For the compound `Cc1onc(-c2c(Cl)cccc2Cl)c1C(=O)N[C@@H]1C(=O)N2[C@@H]1SC(C)(C)[C@@H]2C(=O)O`, the max response was -14.9% (inactive) and -2.17% (inactive). Regarding `CN1CCN(C(c2ccccc2)c2ccccc2)CC1`, the max response was 3.7% (inactive) and the compound was classed as inactive. Regarding `O=C(O)CNC(=O)c1ccccc1`, the compound was classed as inactive. As to `COC(=O)[C@@H]1CC2=CC(=O)CC[C@]2(C)[C@@]23O[C@@H]2C[C@@]2(C)[C@@H](CC[C@@]24CCC(=O)O4)[C@H]13`, the compound was classed as inactive. Take `NC(CS)C(=O)O` (stereo not drawn): the max response was -3.73% (inactive). For `CN(C)CCOc1ccccc1Cc1ccccc1`, the max response was -2.31% (inactive). `CCOC(=O)OC(C)OC1=C(C(=O)Nc2ccccn2)N(C)S(=O)(=O)c2ccccc21` (stereo not drawn): the max response was 3.47% (inactive).

With `N[C@H](Cc1c[nH]c2ccccc12)C(=O)O`, the max response is 3.07% (inactive).

As to `C[C@H](O)C(=O)Nc1c(I)c(C(=O)NC(CO)CO)c(I)c(C(=O)NC(CO)CO)c1I`, the max response is -5.03% (inactive).

With `CC(C)COC(=O)c1ccc(N)cc1`, the max response is 3.91% (inactive). As for `Cc1ccc(C(=O)C(C)CN2CCCCC2)cc1` (stereo not drawn), the max response was -4.42% (inactive) and the result was inactive. With `CC1(C)O[C@@H]2[C@@H](CO[C@@]3(COS(N)(=O)=O)OC(C)(C)O[C@@H]23)O1`, the max response was -0.846% (inactive).

For `CCN(CCCCOC(=O)c1ccc(OC)c(OC)c1)C(C)Cc1ccc(OC)cc1` (stereo not drawn), the max response is -18.2% (inactive). Same read-out and setting: the value for `CN=C(NC#N)Nc1ccc(C2=NNC(=O)CC2C)cc1` (stereo not drawn) was -5.93% (inactive). Turning to `Cc1nc2n(c(=O)c1CCN1CCC(c3noc4cc(F)ccc34)CC1)CCC[C@H]2O`, the max response was 1.23% (inactive) and the compound was called inactive.
